A short description of assay [1]: Nuclear factor erythroid 2-related factor 2/antioxidant responsive element (Nrf2/ARE) small molecule agonists: qHTS cell viability counter screen in human keratinocytes (AID 1919968; active = well fitted curve in the direction sought with a large enough effect in the repeat runs; an effect the other way counts as inactive or inconclusive; note: nearly all actives have a fitted effect of over 55% in size; note: potency is the fitted concentration of half-maximal effect). An outline of the steps:
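After a 5 h attachment period, ARE-reporter keratinocytes were dosed with compounds in DMSO and then cultured 23 h at 37 C. Cell viability came from CellTiter-Fluor signal read after a further 1 h.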

The nature of assay [2]: Nuclear factor erythroid 2-related factor 2/antioxidant responsive element (Nrf2/ARE) small molecule agonists: luciferase reporter gene qHTS assay in human keratinocytes (AID 1919969). Note: nearly all actives have a fitted effect of over 35% in size. A general note: Reporter assays use an easily measured gene product as a stand-in for the process of interest.
The target of assay [3] is Gonadotropin-releasing hormone receptor (Homo sapiens) (UniProt P30968). The assay is described as follows: Human gonadotropin-releasing hormone receptor (GnRHR) small molecule agonists, calcium flux assay in GnRHR-HEK293 cells (AID 1920063). Note: nearly all actives have a fitted effect of over 35% in size. A digest of the protocol:
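We seeded human GnRHR-expressing HEK293 cells for 18 hours, loaded them with calcium dye for an hour at 37 C, added test compounds, and recorded fluorescence intensity kinetically for three minutes.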
(In general: Calcium flux is commonly read through the fluorescence of an indicator in the cells.)

In assay [4] the target is KiSS-1 receptor (Homo sapiens) (UniProt Q969F8). The assay is described as follows: Human kisspeptin (KISS1R) small molecule agonists, calcium flux assay in KISS1R-HEK293 cells (AID 1920064; active = well fitted curve in the direction sought with a large enough effect in the repeat runs; an effect the other way counts as inactive or inconclusive). An outline of the steps: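 Kinetic calcium assay, 1 s sampling over 3 min at Ex/Em 480/540, in HEK293 cells engineered with human KISS1R; compounds delivered in DMSO after 1 h dye loading.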
Sequence of KiSS-1 receptor (Homo sapiens) (Q969F8 whole entry, looked up): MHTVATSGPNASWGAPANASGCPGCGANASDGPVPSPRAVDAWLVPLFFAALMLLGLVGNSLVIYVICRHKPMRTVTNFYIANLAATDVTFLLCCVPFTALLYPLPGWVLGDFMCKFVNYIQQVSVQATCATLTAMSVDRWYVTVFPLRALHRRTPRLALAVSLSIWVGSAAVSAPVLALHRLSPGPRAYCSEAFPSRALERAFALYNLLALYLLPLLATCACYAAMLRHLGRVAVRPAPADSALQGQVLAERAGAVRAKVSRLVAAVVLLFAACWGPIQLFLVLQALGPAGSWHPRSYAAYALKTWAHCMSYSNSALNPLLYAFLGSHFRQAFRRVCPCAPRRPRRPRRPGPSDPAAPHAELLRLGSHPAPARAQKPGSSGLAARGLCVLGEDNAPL

Assay [5] in a line: G protein-coupled receptor (GPCR) small molecule agonists, calcium flux assay: HEK293 wild type cell line counter screen (AID 1920065). A digest of the protocol:
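Calcium-sensitive dye, loaded 1 h at 37 C into cells cultured 18 h, reports compound-evoked calcium release as fluorescence (Ex/Em 480/540), measured over 3 min. Agonist mode; 15-point titrations, triplicate.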

Assay [6] can be described thus: p53 small molecule agonists, cell-based qHTS assay with rat liver microsomes (AID 1963578). Note: potency is the fitted concentration of half-maximal effect. An outline of the steps: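 Fluorescence from a beta-lactamase reporter under a p53 response element was measured after cells had been incubated 16 h at 37 C with test compound and rat liver microsomes plus NADPH (0.5 mg/mL final each).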
(In qHTS, concentration-response curves come from the screen itself.)

The nature of assay [7]: p53 small molecule agonists, cell-based qHTS assay with human liver microsomes: qHTS cell viability counter screen (AID 1963579). Note: nearly all actives have a fitted effect of over 45% in size. A digest of the protocol:
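Seed p53RE-bla cells at 4,000 per well; incubate 5 h at 37 C; add compound, human liver microsomes and NADPH; incubate 16 h at 37 C; add CellTiter-Glo; after 30 min at room temperature, read luminescence.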

Assay [8] in a line: p53 small molecule agonists, cell-based qHTS assay with rat liver microsomes: qHTS cell viability counter screen (AID 1963580). Note: nearly all actives have a fitted effect of over 45% in size. Note: potency is the fitted concentration of half-maximal effect. An outline of the steps:
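HCT-116 p53RE-bla, 4,000 cells/well, 5 h pre-incubation; cpd + rat liver microsomes 0.5 mg/mL + NADPH 0.5 mg/mL (final); 16 h, 37 C; CellTiter-Glo, 30 min RT; luminescence.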

A short description of assay [9]: p53 small molecule agonists, cell-based qHTS assay (AID 1963582; active = well fitted activation curve with a large enough effect in the signal ratio in the repeat runs, not every such curve was filed as active; the % refers to the signal ratio; note: potency is the fitted concentration of half-maximal effect). A digest of the protocol: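 In this cell-based concentration-response screen, a p53 response element drives beta-lactamase; cells received DMSO-borne compounds after 5 h culture and were incubated a further 16 h before FRET substrate development.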
Assay [10] has as its target 5-hydroxytryptamine receptor 2A (Homo sapiens) (UniProt P28223). The assay is described as follows: 5-hydroxytryptamine receptor 2A (HTR2A) small molecule antagonists, cell-based qHTS assay (AID 1963586). Note: nearly all actives have a fitted effect of over 45% in size. An outline of the steps: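 Antagonist-mode intracellular calcium assay: DOI (4 nM) added after 5 min compound pre-incubation at room temperature to dye-loaded HTR2A-CHO cells. Fluorescence followed for 3 min, sampled every second.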

The target is the same in assay [11]. The assay is described as follows: 5-hydroxytryptamine receptor 2A (HTR2A) small molecule agonists, cell-based qHTS assay (AID 1963587). Note: nearly all actives have a fitted effect of over 30% in size. A digest of the protocol: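 Kinetic calcium-flux fluorescence (2 min, 1 sec intervals) after compound addition in agonist mode. HTR2A-CHO cells were cultured 18 h, then dye-loaded 1 h at 37 C.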
Assay [12] deals with Muscarinic acetylcholine receptor M1 (Homo sapiens) (UniProt P11229). Put plainly: Cholinergic receptor muscarinic 1 (CHRM1) small molecule antagonists, cell-based qHTS assay (AID 1963588). Note: nearly all actives have a fitted effect of over 40% in size. A digest of the protocol: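 CHRM1-CHO calcium-flux assay, antagonist mode. Cells were seeded 18 h, dye-loaded 1 h at 37 C and given compound for 5 min at RT, then acetylcholine was added at 50nM. FDSS fluorescence was read 3 min; 15 concentrations, three runs.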
Sequence of Muscarinic acetylcholine receptor M1 (Homo sapiens) (P11229 whole entry, looked up): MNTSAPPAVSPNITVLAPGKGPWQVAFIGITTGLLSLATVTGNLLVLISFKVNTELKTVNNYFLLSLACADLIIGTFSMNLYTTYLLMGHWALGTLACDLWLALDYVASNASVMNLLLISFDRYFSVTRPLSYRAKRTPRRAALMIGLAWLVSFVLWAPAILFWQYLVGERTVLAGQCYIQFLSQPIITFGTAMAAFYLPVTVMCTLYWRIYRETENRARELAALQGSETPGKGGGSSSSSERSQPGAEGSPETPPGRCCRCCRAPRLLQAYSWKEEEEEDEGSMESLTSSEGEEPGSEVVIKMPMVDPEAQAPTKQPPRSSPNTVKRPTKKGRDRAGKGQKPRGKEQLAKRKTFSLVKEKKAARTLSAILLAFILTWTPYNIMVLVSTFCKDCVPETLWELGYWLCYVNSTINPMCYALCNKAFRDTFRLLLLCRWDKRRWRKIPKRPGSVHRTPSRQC

Assay [13] has the same target. The assay is described as follows: Cholinergic receptor muscarinic 1 (CHRM1) small molecule agonists, cell-based qHTS assay (AID 1963589). Note: nearly all actives have a fitted effect of over 35% in size. An outline of the steps: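 Measures agonist-induced intracellular calcium rise. Stable human CHRM1 CHO line, 1 h dye load at 37 C, compounds from DMSO, kinetic fluorescence read.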
The nature of assay [14]: cAMP Responsive Elements (CRE) small molecule antagonists, cell-based qHTS assay (AID 1963591; active = well fitted inhibition curve with a large enough effect in the signal ratio in the repeat runs, not every such curve was filed as active; the % refers to the signal ratio). A digest of the protocol: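 HEK293T cells carrying a CRE-driven beta-lactamase reporter receive compound and NKH477 (0.25 uM final) for 3 h. Fluorescence from LiveBLAzer B/G FRET substrate is read after 2 h at room temperature.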
The target of assay [15] is Beta-2 adrenergic receptor (Homo sapiens) (UniProt P07550). The assay is described as follows: Adrenergic beta2 receptor (ADRB2) small molecule antagonists, cell-based qHTS assay (AID 1963592). Note: series mostly up to about 92 µM; nearly all actives have a fitted effect of over 50% in size. A digest of the protocol:
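Cells (CHO, stable ADRB2 overexpression) incubated 18-20hr at 37C; compounds added from DMSO; agonist mix (1nM isoproterenol, 100uM IBMX, 25uM Ro-20-1724) added; 0.5hr RT; d2-cAMP and anti-cAMP-cryptate added; 1hr RT; 665/615 nm read.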

Assay [16] shares this target. Put plainly: Adrenergic beta2 receptor (ADRB2) small molecule agonists, cell-based qHTS assay (AID 1963593).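 Note: CHO cells stably overexpressing human ADRB2.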 An outline of the steps:
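CHO cells stably over-expressing ADRB2 were plated overnight at 37C, then dosed with compounds plus a stimulation mix containing 100uM IBMX and 25uM Ro-20-1724 for 0.5hr at room temperature. cAMP was measured by HTRF competition, 1hr.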

The target of assay [17] is D(2) dopamine receptor (Homo sapiens) (UniProt P14416). Put plainly: Dopamine D2 receptor (DRD2) small molecule agonists, cell-based qHTS assay (AID 1963594). Note: nearly all actives have a fitted effect of over 35% in size. An outline of the steps:
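cAMP accumulation in DRD2-HEK293 cells measured by HTRF after 1 h detection; compounds added 10 min before NKH477 (200nM […]) forskolin-analogue stimulation, 30 min at room temperature, with Ro20-1724 present at 0.1 mM final.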

Assay [18] has the same target. The assay is described as follows: Dopamine D2 receptor (DRD2) small molecule antagonists, cell-based qHTS assay (AID 1963595; active = well fitted inhibition curve with a large enough effect in the signal ratio in the repeat runs, with a control signal flat; the % refers to the signal ratio). A digest of the protocol:
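In this cell-based antagonist screen, compounds act for 10 min at room temperature before a 30 min challenge with 12 nM quinpirole and 200 nM NKH477. cAMP is quantified by HTRF competition in DRD2-HEK293 cells containing 0.1 mM Ro20-1724.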

The nature of assay [19]: p53 small molecule agonists, cell-based qHTS assay: qHTS cell viability counter screen (AID 1963581). Note: nearly all actives have a fitted effect of over 45% in size. Note: potency is the fitted concentration of half-maximal effect. A digest of the protocol:
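Following 5 h attachment, HCT-116 p53RE-bla cells took up compound for 16 h at 37 C; the reporter was read with B/G FRET substrate (2 h RT), and viability then via CellTiter-Glo ATP luminescence.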

Assay [20] is described as follows: cAMP Responsive Elements (CRE) small molecule agonists, cell-based qHTS assay (AID 1963590). A digest of the protocol: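 A CRE-responsive beta-lactamase reporter in HEK 293T cells was used. Treatment ran 3 h at 37 C; detection used LiveBLAzer B/G FRET substrate for 2 h at room temperature.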

Molecules are shown by their SMILES. Results filed as inconclusive are left out. The source made the active and inactive calls. Unless noted, calls come from the whole dose curve.

Sequence of Gonadotropin-releasing hormone receptor (Homo sapiens) (P30968 whole entry, looked up): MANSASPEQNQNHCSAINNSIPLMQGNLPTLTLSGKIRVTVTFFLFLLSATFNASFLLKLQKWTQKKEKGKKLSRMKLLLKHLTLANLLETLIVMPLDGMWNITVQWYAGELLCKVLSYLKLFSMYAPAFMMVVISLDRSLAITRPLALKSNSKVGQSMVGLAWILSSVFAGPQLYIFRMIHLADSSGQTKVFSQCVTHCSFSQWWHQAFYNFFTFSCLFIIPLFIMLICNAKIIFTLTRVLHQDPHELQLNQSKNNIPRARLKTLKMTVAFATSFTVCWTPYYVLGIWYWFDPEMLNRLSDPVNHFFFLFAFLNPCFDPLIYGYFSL
Sequence of 5-hydroxytryptamine receptor 2A (Homo sapiens) (P28223 whole entry, looked up): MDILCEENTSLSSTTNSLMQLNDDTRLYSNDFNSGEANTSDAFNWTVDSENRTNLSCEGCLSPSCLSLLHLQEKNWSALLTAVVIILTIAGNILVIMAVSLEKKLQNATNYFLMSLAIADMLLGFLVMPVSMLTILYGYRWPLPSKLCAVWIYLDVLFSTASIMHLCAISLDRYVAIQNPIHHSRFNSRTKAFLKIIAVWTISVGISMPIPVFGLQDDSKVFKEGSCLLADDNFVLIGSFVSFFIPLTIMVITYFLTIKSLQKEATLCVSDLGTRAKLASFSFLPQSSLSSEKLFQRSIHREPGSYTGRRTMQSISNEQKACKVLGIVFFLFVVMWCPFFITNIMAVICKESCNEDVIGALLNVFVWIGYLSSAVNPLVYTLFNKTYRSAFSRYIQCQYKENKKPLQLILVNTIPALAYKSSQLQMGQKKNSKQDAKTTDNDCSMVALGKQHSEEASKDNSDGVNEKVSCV
Sequence of D(2) dopamine receptor (Homo sapiens) (P14416 whole entry, looked up): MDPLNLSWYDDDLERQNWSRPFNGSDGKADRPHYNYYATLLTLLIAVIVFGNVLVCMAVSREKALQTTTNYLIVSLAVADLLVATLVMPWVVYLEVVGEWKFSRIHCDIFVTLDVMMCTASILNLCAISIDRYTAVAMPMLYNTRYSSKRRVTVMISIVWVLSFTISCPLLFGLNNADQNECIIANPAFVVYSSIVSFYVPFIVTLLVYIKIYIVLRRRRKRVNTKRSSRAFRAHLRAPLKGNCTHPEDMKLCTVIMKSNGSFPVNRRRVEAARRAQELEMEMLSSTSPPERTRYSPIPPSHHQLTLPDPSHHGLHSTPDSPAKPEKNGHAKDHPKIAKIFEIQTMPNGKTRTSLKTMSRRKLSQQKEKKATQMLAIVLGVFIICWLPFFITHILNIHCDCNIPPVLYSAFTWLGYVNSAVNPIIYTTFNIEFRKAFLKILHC
Sequence of Beta-2 adrenergic receptor (Homo sapiens) (P07550 whole entry, looked up): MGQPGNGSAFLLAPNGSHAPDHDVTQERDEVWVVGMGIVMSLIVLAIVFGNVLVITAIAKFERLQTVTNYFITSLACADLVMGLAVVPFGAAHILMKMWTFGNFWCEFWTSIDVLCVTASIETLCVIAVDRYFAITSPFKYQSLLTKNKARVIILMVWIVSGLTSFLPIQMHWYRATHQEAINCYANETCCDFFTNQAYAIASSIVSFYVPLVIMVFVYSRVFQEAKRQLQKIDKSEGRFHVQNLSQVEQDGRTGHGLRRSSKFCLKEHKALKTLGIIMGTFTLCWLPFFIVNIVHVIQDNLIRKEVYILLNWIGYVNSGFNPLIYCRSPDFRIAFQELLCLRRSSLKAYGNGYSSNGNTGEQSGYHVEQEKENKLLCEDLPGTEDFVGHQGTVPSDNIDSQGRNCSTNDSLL

`CC1=CC(C)C(C=O)C(C)C1` (centres undefined): the Potency entry in assay [1], in [2], in assay [3], in assay [4], in assay [5] and in assay [6] was “inactive” each time. Moreover, the Potency result in assay [7], in assay [8], in assay [9], in assay [10], in assay [11] and in assay [12] was “inactive” throughout. Moreover, the Potency result in assay [13], in [14], in assay [15], in assay [16], in assay [17] and in [18] was “inactive” throughout.

`CC(=O)NC1(c2cccc(F)c2)CCN(CC[C@@]2(c3ccc(Cl)c(Cl)c3)CN(c3ccccc3)C(=O)CO2)CC1`: the Potency in [1] is 48.7 µM (active); in [19], 36.5 µM (active). In addition, the Potency entry in assay [2], in assay [3], in assay [4], in [5], in assay [6] and in assay [7] was “inactive” each time. The Potency entry in assay [9], in assay [12], in [13], in assay [17] and in [18] was “inactive” in each case.

As to `NC(=O)N1C(=O)C(C(=O)c2cc(Cl)cs2)c2cc(F)c(Cl)cc21` (centres undefined), in [1], the Potency is 24.3 µM (active). Further, the Potency entry in [2], in assay [3], in assay [4], in [5], in assay [6] and in [7] was “inactive” each time. In addition, the Potency result in assay [8], in assay [19], in [10], in assay [13], in [17] and in [18] was “inactive” each time.

For the compound `Oc1ccc2c(c1)-c1ccccc1C2`, the Potency entry in assay [1], in [2], in assay [3], in assay [4], in assay [5] and in assay [6] was “inactive” in each case. The Potency entry in assay [7], in assay [8], in assay [9], in assay [10], in assay [11] and in [13] was “inactive” each time. Moreover, the Potency result in assay [20], in [15], in [17] and in assay [18] was “inactive” throughout.

As for `CCN(Cc1ccccc1)c1ccccc1`, the Potency result in assay [1], in assay [2], in assay [3], in [4], in [5] and in [6] was “inactive” each time. The Potency entry in assay [7], in [8], in assay [9], in [10], in assay [11] and in [12] was “inactive” each time. In addition, the Potency entry in assay [13], in [20], in assay [14], in assay [15], in assay [17] and in assay [18] was “inactive” each time.

Consider `CCc1c2c(nc3ccc(OC(=O)N4CCC(N5CCCCC5)CC4)cc13)-c1cc3c(c(=O)n1C2)COC(=O)[C@]3(O)CC`, for which the Potency entry in [1], in assay [2], in assay [3], in assay [4], in assay [5] and in assay [7] was “inactive” each time. Besides, the Potency entry in assay [20], in assay [15], in assay [17] and in assay [18] was “inactive” in each case. Moreover, the Potency in assay [6] was 0.0178 µM (active); in assay [8], 1.26 µM (active); in assay [9], 5 µM (active).

As for `O=C(O)CN1C(=O)c2cccc3cccc(c23)C1=O`, the Potency entry in assay [1], in [2], in [3], in [4], in assay [5] and in [6] was “inactive” throughout. For the same compound, the Potency result in assay [7], in assay [8], in [9], in [10], in assay [11] and in [12] was “inactive” throughout. The Potency entry in assay [13], in assay [20], in [14], in [15], in [17] and in [18] was “inactive” in each case.

(Values after PubChem BioAssay (Tox21).)
